Assay results published in PubChem BioAssay AID642 (Vanderbilt High Throughput Screening Facility, 2007).
Screen size: about 2,200 compounds; about 2,000 (91%) were called active.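 Rule for the calls: active = luminescence in either of two replicates above the same-plate mean plus 3 SD of the low-dose dopamine control; inactive = the rest.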 The set was probably picked from earlier hits. A selection follows.

Target: D(1A) dopamine receptor (Homo sapiens) (UniProt P21728)
Test: potentiation of dopamine EC30 D1 response – cell-based, HEK293 D1, CRE-luciferase, duplicate, confirmation (AID 642)
Details: at 10 µM, stronger effect = higher value

Chain of D(1A) dopamine receptor (Homo sapiens) (P21728 whole entry, looked up): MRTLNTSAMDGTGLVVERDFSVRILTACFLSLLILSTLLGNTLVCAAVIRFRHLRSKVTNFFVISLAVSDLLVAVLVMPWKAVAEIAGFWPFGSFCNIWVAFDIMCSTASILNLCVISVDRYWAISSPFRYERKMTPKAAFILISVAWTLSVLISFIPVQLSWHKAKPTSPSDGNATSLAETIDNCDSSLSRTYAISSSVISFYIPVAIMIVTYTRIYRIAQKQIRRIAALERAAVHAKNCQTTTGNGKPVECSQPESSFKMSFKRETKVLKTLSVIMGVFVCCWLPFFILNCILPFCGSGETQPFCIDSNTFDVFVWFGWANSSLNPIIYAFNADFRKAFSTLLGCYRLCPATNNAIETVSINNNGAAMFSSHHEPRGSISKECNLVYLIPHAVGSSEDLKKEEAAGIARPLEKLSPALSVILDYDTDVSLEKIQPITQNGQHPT

| SMILES | luminescence |
| --- | --- |
| O/N=C(\c1ccc2c(c1)OCCO2)C1CCCCC1 | 10600 (active) |
| N#CCCN1CCN(S(=O)(=O)c2ccc(S(=O)(=O)NC3CCCCC3)cc2)CC1 | 5770 (active) |
| COc1nc(NCc2ccc(Cl)cc2)nc(OC)n1 | 13700 (active) |
| Cn1c(/C(C#N)=C2/CCCCCN2)nc2ccccc21 | 15000 (active) |
| Cc1cc(C)c2c(n1)nn1c(-n3ccnc3)cc(C)nc21 | 11600 (active) |
| O=C(C1CCC1)N1CCc2cc(S(=O)(=O)NCc3cccnc3)ccc21 | 13000 (active) |
| CCOC(=O)c1cc(C)sc1NC(=O)C1CCC1 | 19700 (active) |
| CCOc1cccc(-n2nnnc2-c2ccc(OC)cc2)c1 | 10400 (active) |
| CCOc1cc(C(=O)N2CCc3cc(OC)c(OC)cc3C2)ccc1OC(F)F | 24600 (active) |
| CCCCSc1nc2c(c(=O)n1CC)SC(C)C2 (configuration not stated) | 8100 (active) |
| COc1ccc(-c2nnn(Cc3nc(N)nc(N4CCCCC4)n3)n2)cc1 | 12600 (active) |
| c1ccc(COc2nsnc2N2CCOCC2)cc1 | 9440 (active) |
| CCNc1nc(NCC)nc(N(C)n2cnnc2)n1 | 15800 (active) |
| C/C(=C\C(=O)c1ccccc1)Nc1cccc(O)c1 | 3550 (active) |
| COc1ccc(-c2cc(C(F)(F)F)nc(S(C)(=O)=O)n2)cc1OC | 10100 (active) |
| CC(=O)c1ccc(Oc2cc(C)nc(-n3nc(C)cc3C)n2)cc1 | 17900 (active) |
| COc1ccc(CCNC(=O)CCn2c(=O)oc3ccccc32)cc1OC | 12500 (active) |
| CCOc1cc(-c2noc(CCC(=O)N3CCOCC3)n2)ccc1OC | 10500 (active) |
| COC(=O)C(C)C1Sc2ccccc2NC1=O (configuration not stated) | 11200 (active) |
| Cn1c(=O)c2[nH]c(NCC3CCCO3)nc2n(-c2ccccc2)c1=O (configuration not stated) | 8480 (active) |
| CC1CCN(c2nc3c(c(=O)[nH]c(=O)n3C)n2CCCc2ccccc2)CC1 | 14000 (active) |
| Cc1ccc(-c2nn(-c3ccccc3)cc2CN(Cc2ccccc2)C(=O)CCC(=O)O)o1 | 9380 (active) |

| SMILES | luminescence |
| --- | --- |
| CCSc1ncnc2c(C#N)c3n(c12)CCCCC3 | 18600 (active) |
| Cc1cc(C(F)(F)F)nn1-c1nc(-c2ccco2)cc(C(F)(F)F)n1 | 8160 (active) |
| CCCCNc1nc2ccccc2nc1NS(=O)(=O)c1cccs1 | 15900 (active) |
| CCOc1ccc2[nH]c(=O)c(C(c3nnnn3CCOC)N3CCOCC3)cc2c1 (configuration not stated) | 5420 (inactive) |
| CN(C)c1nc(N)nc(CSc2nnnn2-c2cccc3ccccc23)n1 | 7470 (active) |
| COc1ccc(CCNC(=O)c2cc3sccc3n2C)cc1OC | 7950 (inactive) |
| CCc1ccc2oc(=O)cc(CN3CCCCC3C)c2c1 (configuration not stated) | 10700 (active) |
| Cn1c(=O)c2cn(-c3cccc4ccccc34)cc2n(C)c1=O | 8890 (active) |
| CCCc1nc(-c2ccccc2O)n(-c2ccccc2)n1 | 14800 (active) |
| CCOC(=O)c1c(NC(=O)CSc2nnc(CN3CCOCC3)n2C)sc2c1CCCC2 | 11600 (active) |
| CC(C)c1cc(C(=O)O)on1 | 5510 (inactive) |
| O=S(=O)(c1cccs1)N1CCc2ccccc2C1 | 12600 (active) |
| CCCSc1nc2c(c(=O)[nH]c(=O)n2C)n1CCc1ccccc1 | 24800 (active) |
| CC(=O)OC(C)C[N+](C)(C)C (configuration not stated) | 6620 (active) |
| CCOc1ccccc1C1CC(c2ccccc2)Nc2nc(N)nn21 (configuration not stated) | 10100 (active) |
| COc1ccc(S(=O)(=O)N(C)CC(=O)Nc2ccc3c(c2)OCCO3)cc1OC | 7550 (active) |
| CCSc1nc(C)nc2c1oc1ccccc12 | 15900 (active) |
| COc1cc(-c2nn3c(-c4cccc(C)c4)nnc3s2)cc(OC)c1OC | 12800 (active) |
| CN1CCN(CC(O)COCc2ccc3c(c2)OCO3)CC1 (configuration not stated) | 6270 (active) |
| N#CCSc1nc2ccccc2c(=O)n1-c1ccccc1 | 19300 (active) |
| COc1ccc(-c2nnco2)cc1OC | 10800 (active) |
| C#CCNc1nc(C(C)C)nc2c1nnn2Cc1ccccc1F | 11700 (active) |

| SMILES | luminescence |
| --- | --- |
| CCOc1ccc(Cn2c(SCCCCC#N)nc3c2c(=O)n(C)c(=O)n3C)cc1OCC | 14200 (active) |
| CCOC(=O)/C=c1\s/c(=C\c2ccccc2OC)c(=O)n1CC(=O)N1CCOCC1 | 15600 (active) |
| CC1CCN(c2oc(-c3ccccc3F)nc2C#N)CC1 | 8980 (active) |
| COc1ccc(-c2nn3c(-c4ccccc4)nnc3s2)cc1OC | 22300 (active) |
| C/C(Cl)=C\Cn1c(Nc2cccc(C)c2)nc2c1c(=O)n(C)c(=O)n2C | 12000 (active) |
| Cc1ccc(S(=O)(=O)c2c(N)n(C)c3nc4ccccc4nc23)cc1 | 11800 (active) |
| N#Cc1nc(N)nc(N(c2ccccc2)c2ccccc2)n1 | 13100 (active) |
| COc1ccc(-c2nnc(SCC(=O)NC3CCCCC3)o2)cc1OC | 12200 (active) |
| c1coc(-c2nc3nc4ccccc4n3nc2-c2ccco2)c1 | 14000 (active) |
| COc1ccc(S(=O)(=O)Nc2ccc(S(=O)(=O)N3CCCCC3)cc2)cc1OC | 13000 (active) |
| CCOC(=O)c1c(NC(=O)CSc2nnc(Cc3csc(N)n3)n2C)sc(C)c1C | 9070 (active) |
| Cc1nn(-c2ccccc2)c2c1C(=O)NC(=O)C(C)(C)C2 | 17700 (active) |
| C=CCSc1nc2c(c(=O)[nH]1)C(C(C)C)C(C#N)=C(N)O2 (configuration not stated) | 18500 (active) |
| Cc1ccc(C2CC(c3cccc(Br)c3)n3nc(N)nc3N2)cc1 (configuration not stated) | 10800 (active) |
| COc1ncnc2sc3c(c12)CCCC3 | 9980 (active) |
| O=C(CSc1nnc2scc(-c3ccc(F)cc3)n12)NCc1ccco1 | 11300 (active) |
| O=C(NCc1ccccn1)c1ccc2nc(-c3ccco3)c(-c3ccco3)nc2c1 | 10400 (active) |
| COc1ccc(-c2n[nH]c(C)c2-c2ccc(OC)c(OC)c2)c(O)c1 | 7480 (active) |
| CCCn1c(=NC(C)=O)c(C(=O)OCC)cc2c(=O)n3ccccc3nc21 | 9880 (active) |
| CC(=O)Nc1cccc(Oc2cc(C#N)c(C#N)cc2N2CCOCC2)c1 | 18800 (active) |
| CCCn1c(=O)c2[nH]c(C3CCCC3)nc2n(CCC)c1=O | 22800 (active) |
| COC(=O)C1=C(C)NC2=C(C(=O)c3ccccc32)C1c1ccc(-c2ccc(C(=O)O)cc2)o1 (configuration not stated) | 12100 (active) |

| SMILES | luminescence |
| --- | --- |
| CCc1cc(=O)oc2cc(OCC(=O)N3CCCc4ccccc43)ccc12 | 14000 (active) |
| N#Cc1c(N)sc2c1CCN(C(=O)OCc1ccccc1)C2 | 11700 (active) |
| COc1ccc(CCNc2ncnc3nc[nH]c23)cc1OC | 14700 (active) |
| COC(=O)[C@H](C(C)C)n1c(C)c(C(C)=O)c(C(C)=O)c1C | 7760 (inactive) |
| COc1cc(NC(=O)N2CCOCC2)cc(OC)c1 | 7060 (inactive) |
| COc1ccc(NC(=O)C2CCCN(S(=O)(=O)c3cccc4cccnc34)C2)cc1OC (configuration not stated) | 13800 (active) |
| CCCCc1c(O)nc2n(c1=O)CCS2 | 4500 (inactive) |
| CCn1ncc(C2=NOC(C(=O)Nc3ccccc3C(=O)OC)C2)c1C (configuration not stated) | 14000 (active) |
| O=C(c1ccco1)N1CCN=C1SCc1cccc(Cl)c1 | 9520 (active) |
| CC(C)C1C2=C(CC(C)(C)CC2=O)ON1c1ccccc1 (configuration not stated) | 12900 (active) |
| CCOC(=O)c1cc2n(c1C)-c1ccccc1C2=O | 9350 (active) |
| CC(C)n1c(C(O)c2ccccc2)nc2ccccc21 (configuration not stated) | 6650 (active) |
| CCn1c(=N)c(S(=O)(=O)c2ccc(F)cc2)cc2c(=O)n3ccccc3nc21 | 18300 (active) |
| CC1Oc2ccccc2N(Cc2cccnc2)C1=O (configuration not stated) | 10900 (active) |
| FC(F)(F)c1cc(-c2ccco2)nc(N2CCOCC2)n1 | 24200 (active) |
| O=c1cc(-c2ccccc2)nc(N2CCCCC2)[nH]1 | 12700 (active) |
| COc1ncnc2c1N=C1CC(C)(C)CC(N)=C1S2 | 8600 (active) |
| CCC(=O)NC(=Nc1nc2ccccc2s1)NC(=O)CC | 18700 (active) |
| COc1ccc(-n2c(Cc3cccn3C)nnc2SCC(=O)Nc2cc(C)cc(C)c2)cc1 | 4890 (inactive) |
| CC1(C)Cc2ccccc2-c2nc(CN3CCOCC3)[nH]c(=O)c21 | 19300 (active) |
| CCCN1Cc2cccc(C(=O)NCc3ccccc3)c2C1=O | 12000 (active) |
| O=C(NCc1ccco1)c1cnn2c(C(F)(F)F)cc(-c3ccco3)nc12 | 8660 (active) |

| SMILES | luminescence |
| --- | --- |
| COC(=O)c1ccccc1NC(=O)C1CCN(S(=O)(=O)c2cc(OC)ccc2OC)CC1 | 13600 (active) |
| Cc1ccc(C2CC(c3cccc(C)c3)n3nc(N)nc3N2)cc1 (configuration not stated) | 8720 (active) |
| COC(=O)Nc1ncc(CN2C(=O)c3ccccc3C2=O)s1 | 9780 (active) |
| c1ccc(-c2nnc3n2NC(c2ccc4c(c2)OCO4)S3)cc1 (configuration not stated) | 13600 (active) |
| CCCS(=O)(=O)N1CCC(C(=O)NCCc2ccc(OC)c(OC)c2)CC1 | 7140 (inactive) |
| COc1ccc(Nc2oc(-c3ccccc3Cl)nc2C#N)cc1 | 15100 (active) |
| COc1ccc(CCN(C)C(=O)C2CCCN(Cc3ccc(OC)c(OC)c3)C2)cc1OC (configuration not stated) | 7890 (active) |
| c1ccc2c(NCC3CCCO3)nc(-c3ccncc3)nc2c1 (configuration not stated) | 9880 (active) |
| Nc1ccc(S(=O)(=O)NC(=O)c2ccccc2)cc1 | 5620 (inactive) |
| CCOc1ccc(Nc2oc(Cc3ccccc3)nc2C#N)cc1 | 10900 (active) |
| C=CCn1cnc2scc(-c3ccccc3)c2c1=O | 16400 (active) |
| CCn1nc(C(=O)OCC(=O)N2c3ccccc3CC2C)c2ccccc2c1=O (configuration not stated) | 13900 (active) |
| CCn1cc(C(=O)NCC2COc3ccccc3O2)c2cc(OC)c(OC)cc2c1=O (configuration not stated) | 9310 (active) |
| CCCc1nc(N)nc2c1C(=O)CC(C)(C)C2 | 24100 (active) |
| CCOc1ccc(-c2nnn(CC(=O)N3CCN(c4ccc(OC)cc4)CC3)n2)cc1OCC | 9620 (active) |
| Oc1ccc(-c2csc(Nc3cccnc3)n2)cc1 | 10600 (active) |
| N#Cc1nc(Cc2ccccc2)oc1NCCc1ccccc1 | 8810 (active) |
| CCOc1ccc2c(c1)cc(CN(C(=O)CC)C1CCCCC1)c1nnnn12 | 16400 (active) |
| COc1ccc(Nc2cc(C)nc(-n3nc(C)cc3C)n2)cc1 | 13700 (active) |
